# hNpr1 antagonist = Natriuretic polypeptide receptor (hNpr1) antagonism - Primary qHTS | AID 1347048, 2019 | HEK293 hNpr1 GloSensor cGMP, ANP-stimulated luminescence | Atrial natriuretic peptide receptor 1 (Homo sapiens), P16066 | hit rate 1.6% among 76,000 | Potency, µM (top dose mostly 46.3 µM), inactives show at the top dose activity change, negative = inhibition, most hits filed as inhibitors; calls by dose curve; note: % is set by controls: 0 for no effect and ±100 for the full control effect; nearly all actives have a fitted effect of over 60% in size
# Target sequence (P16066 whole entry, looked up): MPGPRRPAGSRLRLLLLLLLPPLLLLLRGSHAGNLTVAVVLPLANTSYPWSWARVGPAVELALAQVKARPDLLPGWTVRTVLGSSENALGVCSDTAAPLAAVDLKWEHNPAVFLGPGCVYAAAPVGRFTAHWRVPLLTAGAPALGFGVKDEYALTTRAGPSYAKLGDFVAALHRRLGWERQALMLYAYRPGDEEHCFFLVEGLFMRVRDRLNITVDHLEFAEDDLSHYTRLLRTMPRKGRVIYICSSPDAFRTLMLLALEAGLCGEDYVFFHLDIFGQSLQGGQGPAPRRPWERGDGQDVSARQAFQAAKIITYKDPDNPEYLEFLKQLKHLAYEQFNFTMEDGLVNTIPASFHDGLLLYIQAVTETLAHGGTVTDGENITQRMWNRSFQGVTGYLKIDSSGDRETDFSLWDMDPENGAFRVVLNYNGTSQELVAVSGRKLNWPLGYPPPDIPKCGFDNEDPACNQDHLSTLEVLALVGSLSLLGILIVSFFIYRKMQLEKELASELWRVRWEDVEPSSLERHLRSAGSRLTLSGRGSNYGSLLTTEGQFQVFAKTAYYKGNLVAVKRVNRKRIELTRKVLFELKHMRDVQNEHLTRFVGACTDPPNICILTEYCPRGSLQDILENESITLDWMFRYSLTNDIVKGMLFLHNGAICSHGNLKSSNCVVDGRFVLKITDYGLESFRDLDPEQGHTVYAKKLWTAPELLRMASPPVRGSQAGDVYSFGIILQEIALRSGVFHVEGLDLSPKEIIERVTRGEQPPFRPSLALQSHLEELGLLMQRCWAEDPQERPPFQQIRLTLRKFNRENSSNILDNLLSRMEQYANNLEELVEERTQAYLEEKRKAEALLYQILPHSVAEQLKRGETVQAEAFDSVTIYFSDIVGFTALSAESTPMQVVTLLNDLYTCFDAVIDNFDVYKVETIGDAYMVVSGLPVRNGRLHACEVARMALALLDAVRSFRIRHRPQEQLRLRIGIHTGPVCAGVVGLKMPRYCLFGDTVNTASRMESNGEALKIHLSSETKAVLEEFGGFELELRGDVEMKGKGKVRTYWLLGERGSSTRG
#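 Compound pre-incubated 30 min at room temperature on GloSensor-loaded HEK293 cells stably carrying hNpr1 and the pGS-40F cGMP biosensor. Stimulation uses hNppA at 0.1 nM final; luminescence is taken at baseline and 20 min post-agonist.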
# 3T3 cytotox = Cytotoxic Profiling in NIH 3T3 Cell Line of Diverse Libraries Using Quantitative High-Throughput Screening; NIH 3T3 viability, CellTiter-Glo ATP luminescence, 48-72 h; Potency, µM (doses to about 96.7 µM), for inactives: at the highest dose activity change, negative = cytotoxicity, actives largely listed as inhibitors; hit rate 4.3% among 94,000; AID 1345082, 2018; note: % is set by controls: 0 for no effect and ±100 for the full control effect; nearly all actives have a fitted effect of over 55% in size
#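 ATP-dependent luminescence (CellTiter-Glo) served as the viability signal for NIH 3T3 cells treated with compound for 48 or 72 hr at 37 °C.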
# HEK cytotox = Cytotoxic Profiling in HEK 293 Cell Line of Diverse Libraries Using Quantitative High-Throughput Screening; HEK 293 viability, ATP luminescence (CellTiter-Glo), 48-72 h; Potency, µM (top dose mostly 115 µM), without a hit: at the highest dose activity change, negative = cytotoxicity, actives largely listed as inhibitors; hit rate 6.6% among 94,000; note: % is set by controls: 0 for no effect and ±100 for the full control effect; nearly all actives have a fitted effect of over 60% in size
#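 HEK 293 cells at 250 cells/well were exposed to compounds by pintool transfer for 48 or 72 hr at 37 degree Celsius, 5% CO2. Viability was read as ATP-coupled luminescence with CellTiter-Glo after 10 min at room temperature.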
# FLuc inh-1 = Firefly luciferase inhibition profiling of diverse chemical library using quantitative high-throughput screening | Luciferin 4-monooxygenase (Photinus pyralis), P08659 | purified P. pyralis luciferase, luminescence, biochemical | Potency, µM (series often up to 115 µM), hits mostly inhibitors | hit rate 2.5% among 76,000; note: % is set by controls: 0 for no effect and ±100 for the full control effect; nearly all actives have a fitted effect of over 65% in size
#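 FLuc 10nM, D-luciferin 10uM, ATP 10uM, Mg acetate 10mM, Tris acetate pH 7.5, Tween/BSA; cpd qHTS; enzyme added last; CCD luminescence.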
# FLuc SDR -ATP = Firefly luciferase (FLuc-C-HiBiT) SDR gain of signal screen - without ATP | shares compounds with FLuc inh-1 | Purified FLuc-C-HiBiT, Nano-Glo HiBiT luminescence, no ATP | Potency, µM (series often up to 32.7 µM), for inactives: at the highest dose activation (signal gain), actives largely listed as activators | hit rate 7.8% among 1,300; note: nearly all actives have a fitted effect of over 55% in size
# FLuc SDR ATP = Firefly luciferase (FLuc-C-HiBiT) SDR gain of signal screen - plus ATP | shares compounds with FLuc inh-1 | purified FLuc-C-HiBiT + ATP, HiBiT complementation luminescence | Potency, µM (titrated, usually from 32.7 µM), without a hit: top-dose activation (gain of signal), most hits filed as activators | hit rate 8.7% among 1,300 | AID 1963319, 2024;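 note: signal reports ligand binding via conformational change of the enzyme rather than luciferase catalysis; % of control where 0% means no effect; nearly all actives have a fitted effect of over 55% in size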
# FLuc inh-2 = Firefly luciferase (FLuc-C-HiBiT) enzymatic inhibition screen - Functional assay; shares compounds with FLuc inh-1; purified FLuc-C-HiBiT enzyme, luciferin luminescence; Potency, µM (highest dose often 32.7 µM), for inactives: at the highest dose activity change, negative = inhibition, usual class: inhibitors; hit rate 42% among 1,300; AID 1963320, 2024; note: % is set by controls: 0 for no effect and ±100 for the full control effect; nearly all actives have a fitted effect of over 70% in size
# An asterisk follows results filed as active; i = inactive; ? = inconclusive; . = not tested or not shown; [ ] = remark or other dose. Shown are actives, neighbours in structure and some others; about 11% of the full set was active somewhere. Unless noted, calls come from the whole dose curve; as a rule, active = well fitted curve in the direction sought with a large enough effect; inconclusive = small, poorly fitted or top-dose-only effect, or another doubt; inactive = no such curve, though single readings can be large; an effect the other way counts as inactive or inconclusive. Potency is the fitted concentration of half-maximal effect.
SMILES,hNpr1 antagonist,3T3 cytotox,HEK cytotox,FLuc inh-1,FLuc SDR -ATP,FLuc SDR ATP,FLuc inh-2
c1coc(-c2nc3nccc(-c4ccc5c(c4)OCCCO5)n3n2)c1,?,?,?,1.3µM*,?,?,1.8µM*
C=Cc1ccc(-c2nc3ccc(OC)cc3s2)cc1,.,.,.,.,12µM*,?,0.44µM*
CCN1Cc2cc(OC)ccc2N(CC(O)COc2ccc(OC)cc2)CCC1=O (stereo unspecified),.,?,-31%,.,.,.,.
O=C1NC(=NC2CCCCC2)C2(CCN(CC3CC3)CC2)N1c1cc(F)cc(F)c1,.,?,-11%,.,.,.,.
COc1cc(F)ccc1-c1cc(C(=O)NCc2cnn(C)c2)c2c(c1)N(C)CCO2,3%[70.6 µM],?,-27%[172 µM],i,.,.,.
O=C(O)c1ccc(CN2CC(CNC(=O)c3ccccc3)C3(C2)CN(c2ccccc2)C3)cc1 (stereo unspecified),0%,?,5%,i,.,.,.
COCCN1CCCCCC(O)c2cc(C(=O)NCC3CCCCC3)ccc21 (stereo unspecified),2%,?,?,i,.,.,.
O=C1c2c(nc(COc3ccc(Cl)cc3)n2Cc2ccccc2)NCCN1CC1CCOCC1,-20%,?,?,i,.,.,.
COc1ccccc1CNC(=O)C1CN(C2CCCCC2)C(=O)N1 (stereo unspecified),.,-24%[138 µM],-10%[172 µM],.,.,.,.
Cc1cnc(C(=O)N2CC(Oc3ccc(-c4nc(-c5ccccc5)no4)cc3)C2)cn1,-13%,-21%,-23%,i,.,.,.
COc1ccccc1-c1nccc2c(=O)cc(-c3ccccn3)oc12,2%[70.6 µM],?,?,i,.,.,.
COC(=O)C1=C(C)N=C2SC=C(CC(=O)N3CCOCC3)N2C1c1ccc([N+](=O)[O-])cc1 (stereo unspecified),?,-6%,-27%,i,.,.,.
CCc1ccc(NC(=O)C2CCN(C(=O)c3ncn4c3COC(c3ccc(F)cc3)C4)CC2)cc1 (stereo unspecified),2%,i,-2%,?,.,.,.
O=C(NC1CCN(c2ccc3nnc(C4CC4)n3n2)C1)c1cccnc1 (stereo unspecified),.,-27%,-8%,.,.,.,.
COc1cccc(-c2cc(C(=O)NCc3nc(-c4ccccc4)n[nH]3)[nH]n2)c1,2%,?,?,14µM*,19%,11%,?
COc1ccc(-n2nc3n(c2=O)CCN(Cc2ccc(C#N)cc2)C3)cc1,.,-22%,-20%,.,.,.,.
O=C(N[C@@H]1CN(C(=O)c2ccc3ccccc3n2)C[C@H]1CO)c1ccccc1,.,-24%,-9%,.,.,.,.
CCN(CC)C(=O)N1CC(Oc2cccc(-c3nc(C)no3)c2)C1,0%,-16%,?,i,.,.,.
O=[N+]([O-])c1cccc(-c2noc([C@@H]3C[C@@H](O)CN3Cc3ccccc3)n2)c1,3%[70.6 µM],-22%[138 µM],-19%[172 µM],i,.,.,.
O=C(c1ccc(C(F)(F)F)cc1)N1CCC2(CC1)C(=NC1CCCCC1)NC(=O)N2c1cc(F)cc(F)c1,.,?,0%,.,.,.,.
Oc1ccc(-c2nc3ccccn3c2Nc2ccc3c(c2)OCCO3)cc1,.,.,.,.,21%,17%,?
CC(C)CCN1CCCC2(C1)NC(=O)c1ccccc1O2 (stereo unspecified),19%[70.6 µM],-19%[138 µM],-12%[172 µM],i,.,.,.
CC(C)(C)c1ccnc(N[C@H]2CO[C@H]3[C@@H]2OC[C@@H]3NC(=O)CCCC(=O)O)n1,-3%[70.6 µM],1%[174 µM],-2%[172 µM],i,.,.,.
COc1ccc(C(=O)NC2CCN(c3cc(C(F)(F)F)nc(C)n3)CC2)cc1,?,?,?,i,.,.,.
COCCNC(=O)C1CCCN1Cc1ccc(-c2cncnc2)cc1 (stereo unspecified),.,-13%,-3%,.,.,.,.
SMILES,hNpr1 antagonist,3T3 cytotox,HEK cytotox,FLuc inh-1,FLuc SDR -ATP,FLuc SDR ATP,FLuc inh-2
COCCCn1c(C)cnc1C1CCN(C(=O)C2(c3ccc(OC)cc3)CC2)C1 (stereo unspecified),3%,-13%,-13%,i,.,.,.
CCOc1cccc(-c2nc(C3CCOC3)no2)c1 (stereo unspecified),1%,1%,i,13µM*,13%,11%,-3%
CCCc1ccc(S(=O)(=O)N2CCC3(CC2)[C@H](C(=O)OCC)[C@@H](OC)C(=O)N3C)cc1,.,-24%,?,.,.,.,.
COc1ncc(-c2ccnc(-c3nnc(C)n3CCN3CCOCC3)c2)cn1,7%[70.6 µM],?,0%[172 µM],i,.,.,.
Cc1ccc(NC(=O)c2ccc3snnc3c2)cc1C,.,.,.,.,18%,?,?
N#Cc1ccccc1CN1CC[C@H]2C(=O)NCCCCCCN(Cc3ccncc3)[C@@H]2C1,1%,-29%,?,i,.,.,.
Cc1ccc(Nc2ccnc(N3CCCC(C(=O)NCc4ccc(C(F)(F)F)cc4)C3)n2)cc1 (stereo unspecified),.,-21%,-15%,.,.,.,.
COc1ccc(-c2ccc(C(=O)N3CCN([S+](C)(=O)[O-])CC3)cc2)nn1,.,-3%,-5%,.,.,.,.
O=C(NCC(F)(F)F)c1nc2sccn2c1-c1cccc(C(F)(F)F)c1,.,?,-29%,.,.,.,.
Cc1cc(-c2nc3cc(F)ccc3s2)ccc1NC(=O)[C@@H](N)CCCCN,.,.,.,.,30%,?,2.5µM*
Cc1cn2nc(C(=O)NCc3ccccc3Cl)cc2c(=O)[nH]1,19%,-12%,-7%,?,.,.,.
O=C(Nc1cccc(-c2ccc(N3CCOCC3)nn2)c1)Nc1cc(F)ccc1F,10µM*,?,79µM*,0.89µM*,?,?,2.5µM*
FC(F)(F)c1cccc(Nc2ncc(-c3cccnc3)c3c2OCC3)c1,-16%[70.6 µM],?,?,i,.,.,.
O=C(NC1CC1)c1ccc2nc(-c3cccnc3)oc2c1,.,-34%[138 µM],?,.,.,.,.
Cc1ccc(C2Cn3nnc(C(=O)N4CCC(C(=O)NCCc5cccs5)CC4)c3CO2)cc1 (stereo unspecified),-1%,-10%,1%,10µM*,12%,?,?
Cc1cc(C)c(CNC(=O)c2cc(-c3cnn(C)c3)cc3c2OCCN3C(C)C)c(=O)[nH]1,5%[70.6 µM],?,?,i,.,.,.
CN(CCc1ccccn1)c1ccc(-c2nc(COc3ccccc3)no2)cn1,?,?,35µM*,8.9µM*,13%,15%,?
O=C(Nc1ccc2c(c1)OCCO2)N1CCC2(CC1)CC(N1CCCC1)CCO2 (stereo unspecified),-8%,i,12%,6.3µM*,29%,?,?
O=c1n(-c2cccc(Cl)c2)nc2n1CCN([S+](=O)([O-])c1ccccc1)C2,.,-13%,?,.,.,.,.
CN1CCOc2nc(-c3cccc(OC(F)(F)F)c3)ncc2C1=O,?,?,?,3.2µM*,21%[49.3 µM],?,?

# Source: PubChem BioAssay (National Center for Advancing Translational Sciences (NCATS))
